# Measured values reported in PubChem BioAssay (Tox21).
# Results filed as inconclusive are left out. A call without a number means that no potency is given here. Calls of active or inactive are those of the source. Calls come from the whole dose curve; as a rule, active = well fitted activation curve with a large enough effect in the repeat runs; inconclusive = weak or mixed curves; inactive = flat fitted curve, though single readings scatter.
# Assay: A CellTox Green Cytotoxicity Assay to monitor cytotoxicity in HEK293 cells - 40 hour (AID 1224871); note: nearly all actives have a fitted effect of over 45% in size
# Settings: CellTox Green fluorescence; series mostly up to 76.8 µM
# Description: National Center for Advancing Translational Sciences [NCATS]
# NIH Chemical Genomics Center [NCGC]
# U.S. Environmental Protection Agency [EPA]
# National Institutes of Environmental Health Sciences [NIEHS]
# National Toxicology Program [NTP]
# Cell-based models are critical for drug discovery. Determining the natural cytotoxic effects resulting from test compounds is an essential research activity. A CellTox Green Cytotoxicity Assay to monitor cytotoxicity in real time of continues cell culture during 40 hours of the compound treatment was used to screen Tox21 10K library compounds in Hek293 cells. CellTox Green Cytotoxicity Assay is a nonlytic, homogeneous, biofluorescent method to measure cytotoxicity in cell culture after experimental manipulation. The assay system uses a proprietary asymmetric cyanine dye that is excluded from viable cells but preferentially stains the dead cell's DNA. […] Viable cells produce no appreciable increases in fluorescence. Therefore, the fluorescence signal produced by the binding interaction with dead cell DNA is proportional to cytotoxicity.
# The mixture of Hek293 cell suspension and reagents were dispensed at 600cells/6 ul/well in 1536-well tissue culture treated black solid bottom plates using a Multidrop dispenser. After the assay plates were incubated at a 37 C/5% CO2 incubator for 5 hours, 23 nL of compounds dissolved in DMSO, positive and negative controls was transferred to the assay plate by a pintool work station. The plates were incubated at 37 C for 40 hours. The fluorescence intensity were measured at 0h, 8h, 16h, 24h, 32h and 40h time points using ViewLux plate reader during compound treatment.
# Potency is the fitted concentration of half-maximal effect.
row,Structure (SMILES),Potency
1,CCCCCCCCCCBr,inactive
2,CCOP(=S)(OCC)SCS(=O)(=O)C(C)(C)C,inactive
3,CC(=O)C(Cl)(Cl)Cl,inactive
4,CCOc1cc(C(C)(C)C)ccc1C1COC(c2c(F)cccc2F)=N1 (stereo not given),inactive
5,CC(=O)c1ccc(-c2ccccc2)cc1,inactive
6,BrC(Br)Br,inactive
7,COC[C@H](C)N(C(=O)CCl)c1c(C)csc1C,inactive
8,C[C@]12CC[C@@H]3c4ccc(OC(=O)N(CCCl)CCCl)cc4CC[C@H]3[C@@H]1CC[C@@H]2O,inactive
9,CCOP(=S)(OCC)SCCS(=O)(=O)CC,inactive
10,Cc1cc(C)c(C2=C(OC(=O)CC(C)(C)C)C3(CCCC3)OC2=O)c(C)c1,inactive
11,CN(C)C1CSSSC1,inactive
12,Oc1ccc(C2(c3ccc(O)cc3)c3ccccc3-c3ccccc32)cc1,inactive
13,O=C(NC(=O)c1c(F)cccc1F)Nc1cc(Cl)c(OC(F)(F)C(F)F)c(Cl)c1,inactive
14,COC(=O)N(C(=O)N1CO[C@@]2(C(=O)OC)Cc3cc(Cl)ccc3C2=N1)c1ccc(OC(F)(F)F)cc1,inactive
15,COP(N)(=S)OC,inactive
16,FC(F)(F)c1cccc(C2=CCN(CCc3ccc4ccccc4c3)CC2)c1,inactive
17,N#CCCC(Br)(C#N)CBr (stereo not given),49 µM (active)
18,C[C@H]1CC[C@@H]2[C@@H](C)[C@H]3[C@H](C[C@H]4[C@@H]5CC=C6CC(O[C@@H]7O[C@H](CO)[C@H](O)[C@H](O[C@@H]8O[C@H](CO)[C@@H](O)[C@H](O)[C@H]8O)[C@H]7O[C@H]7O[C@@H](C)[C@H](O)[C@@H](O)[C@H]7O)CC[C@]6(C)[C@H]5CC[C@]34C)N2C1 (stereo not given in full),7.14 µM (active)
19,COS(=O)(=O)c1ccc(C)cc1,inactive
20,Cl/C=C\CCl,inactive

row,Structure (SMILES),Potency
1,[Hg+2].[I-].[I-],21.9 µM (active)
2,COC(=O)N(C(=O)N1COC2(C(=O)OC)Cc3cc(Cl)ccc3C2=N1)c1ccc(OC(F)(F)F)cc1 (stereo not given),inactive
3,CCOC(=O)OC1=C(c2cc(C)ccc2C)C(=O)NC12CCC(OC)CC2 (stereo not given),inactive
4,O=C(Cl)c1ccc(Cl)cc1,inactive
5,OC(c1ccc(Cl)cc1)(c1ccc(Cl)cc1)C(Cl)(Cl)Cl,49 µM (active)
6,ClCCN1CCOCC1,inactive
7,CC(C)[C@H](C(=O)OC(C#N)c1cccc(Oc2ccccc2)c1)c1ccc(OC(F)F)cc1 (stereo not given in full),inactive
8,CCCCCCCCCCCCCCCCCCn1cc[n+](C)c1,19.4 µM (active)
9,CC(C)[C@H](C(=O)O[C@H](C#N)c1cccc(Oc2ccccc2)c1)c1ccc(Cl)cc1,inactive
10,Cn1[nH]nnc1=S,inactive
11,C1CCC2CCCCC2C1 (stereo not given),inactive
12,N#CCCSCCC#N,inactive
13,CC1CCC(C(C)C)C(OC(=O)c2ccccc2N)C1 (stereo not given),27.2 µM (active)
14,CC(O)C#N (stereo not given),inactive
15,O=[N+]([O-])c1c2ccccc2cc2ccccc12,5.43 µM (active)
16,c1ccc2c(c1)[nH]c1cnccc12,inactive
17,CCc1cc(C)cc(CC)c1-c1c(OC(=O)C(C)(C)C)n2n(c1=O)CCOCC2,inactive
18,CC(=[OH+])/C=C(/C)[O-].CC(=[OH+])/C=C(\C)[O-].CC(=[OH+])/C=C(\C)[O-].[Fe],inactive
19,CCC(C)c1cc([N+](=O)[O-])cc([N+](=O)[O-])c1OC(=O)C=C(C)C (stereo not given),inactive
20,CC(c1ccc(O)cc1)c1ccc(O)cc1,inactive
